Pf Dd2 inh: qHTS Primary assay for Inhibitors of Plasmodium falciparum Dd2 growth in vitro. P. falciparum Dd2 growth, SYBR Green, 72 h. Potency, µM (titrated, usually from 28.9 µM), for the others: top-dose activity, negative = inhibition, actives largely listed as inhibitors. actives 4.3% (n = 120,000). AID 1347417, 2020; active means well fitted inhibition curve with a large enough effect;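 further: plate controls were DMSO vehicle for no effect and reference drug for full effect; nearly all actives have a fitted effect of over 65% in size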
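Readout: SYBR Green fluorescence, 485 nm excitation, 535 nm emission, after ~16 h lysis at 37C. Before that, Dd2-infected red cells (2.5% hematocrit) grew 72 h with compound, 29 uM top final concentration.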
* hit, by the source's call; i = inactive; [ ] = another dose, or the depositor's remark. This excerpt belongs to a sample that is enriched for hits. Potency means the concentration at half of the fitted maximal effect.

SMILES	Pf Dd2 inh
C[S+](=O)([O-])c1ccc(-c2nc(C(=O)N3CCOCC3)n3ccccc23)cc1	18%
O=C1NC2(CCN(Cc3ccsc3)CC2)COc2ccccc21	3.2µM*
CCCOCC(=O)N1CCCC(c2cc(N3CCCC3)nc(C)n2)C1 (stereo not drawn)	-5%
Cc1ccc(-c2cc(C(=O)NCCN3CCN(C)CC3)n(C)c2)cc1	-15%
CCC(=O)N1CCN(C2CCN(CCOC)C2=O)CC1 (stereo not drawn)	-6%
CCOC(=O)c1ccc(N2C(=O)Cc3cc(OCC)c(OCC)cc3C2c2ccccc2)cc1 (stereo not drawn)	40%
NC(=O)c1nc(Nc2ccccc2)sc1NC(=O)c1c(F)cccc1F	53%
COCCN1C(=O)[C@@H]2C[C@@H](CN2C(C)C)Oc2ccccc21	-34%[44.1 µM]
O=C(Cn1c2ncccc2c(=O)n1-c1ccccc1)NCc1ccccc1	-11%
COc1cccc(CNC(=O)[C@@H]2C[C@@H](O)CN2C2CCN(C(=O)c3cccnc3C)CC2)c1	-7%
COc1ccc(-c2cn3c(n2)sc2cc(C(=O)Nc4cc(OC)cc(OC)c4)ccc23)cc1	i
COc1ccc(C(=O)NC2CCN(c3cc(-c4ccccc4)[nH]n3)C2)c(C)c1 (stereo not drawn)	i
c1cncc(-c2ccnc(NCCCn3nccc3C3CC3)n2)c1	-28%
COc1ccc(C(=O)N2CCCC3(CC(c4ccccn4)=NO3)C2)cc1 (stereo not drawn)	9%
Cc1ccc(CN2CCCN(S(C)(=O)=O)C(c3ccccc3)CC(=O)NCC2)s1 (stereo not drawn)	i
Cc1ccc(CN2CCCC23Cc2ccccc2CNC3=O)cc1 (stereo not drawn)	10µM*
Cc1cc(C(=O)Nc2ccc([C@H]3OCC(=O)N(Cc4cccnc4)[C@@H]3CO)cc2)c(C)o1	16%
Cc1ccc(S(=O)(=O)c2cn(Cc3ccccc3)c3cc(N4CCCC4)c(F)cc3c2=O)cc1C	10µM*
NCCCC(=O)N1CCC2(CC1)CN([S+](=O)([O-])c1ccccc1)CCO2	12%
COc1ccc2c(c1)CCc1c(C(=O)Nc3cnn(Cc4ccc(Cl)cc4Cl)c3)noc1-2	7.9µM*
CN(Cc1ccccc1)Cc1cc(C[C@@H]2CC[C@H](O)[C@@H](CNCc3ccccc3)O2)no1	1.8µM*
CCN1c2cc(C(=O)NC3CCCCC3)ccc2C(=O)N2CCCCCC21 (stereo not drawn)	i
COc1cccc(OCc2nc3c(n2Cc2ccccc2)C(=O)N(CC2CCOCC2)CCN3)c1	11µM*
COc1ccccc1Cn1c(C(C)NC(=O)OCc2ccccc2)nc2cccnc21 (stereo not drawn)	-22%
CC(C)(C)OC(=O)N1CCC(c2c(C(=O)NCCc3ccsc3)cnn2-c2ccccc2Cl)CC1	-6%
SMILES	Pf Dd2 inh
CC(=O)N1CCC(N2C[C@@H](F)[C@@H](OCc3nc4ccccc4[nH]3)C2)CC1	2%[44.1 µM]
Cc1nc([C@H]2CCN(CC(C)C)C[C@H]2NC(=O)C2CCOCC2)n[nH]1	33%
Cc1n[nH]c(C)c1S(=O)(=O)N(CC(=O)NC(C)c1ccccc1)c1ccc(C(C)C)cc1 (stereo not drawn)	-16%
CN(C)c1ccc2nnc(-c3cc(C(=O)N(C)c4ccccc4)ccn3)n2n1	-17%[44.1 µM]
Cn1nc(C2CCN(C(=O)Nc3ccccc3)CC2)[nH]c1=O	-24%[44.1 µM]
N#Cc1nc(/C=C/c2ccc(F)cc2)oc1N1CCN(c2ccccc2)CC1	60%
O=[S+]([O-])(Nc1cccnc1)c1ccc2c(c1)OCCN(Cc1ccncc1F)C2	i
COc1cccc(-n2c(SCC(=O)N3CCCCC3)nc3c([nH]c4ccccc43)c2=O)c1	-3%
COc1ccc(C)cc1NC(=O)c1ccc2c(c1)N(Cc1cccc(Cl)c1)C(=O)c1ccccc1S2=O (stereo not drawn)	7.9µM*
O=C(CC[C@@H]1CNC(=O)[C@@H]2C[C@H](NCc3ccc(CO)o3)CN12)NCc1ccccc1	15%[44.1 µM]
CCC(C)NC(=O)N1CC(Oc2ccc(-c3nc(-c4ccccc4)no3)cc2)C1 (stereo not drawn)	i[5.79 µM]
CCCn1c2ccccc2c2cnn(CC(=O)N3CCN(c4ccccc4F)CC3)c(=O)c21	i
O[C@@H]1C[C@@H](c2nc(-c3ccc(F)cc3)no2)N(Cc2ccncc2)C1	-13%[44.1 µM]
CCCC(=O)N1CCc2cn(C)c3cccc(c23)C1	i
COc1ccc(-c2ccc(NS(=O)(=O)c3ccc(F)c(C(F)(F)F)c3)cc2)nn1	0%
Cc1ncoc1C(=O)N1CCC2(CC1)CCC(O)(CN(C)C)CC2	-13%
CCC(CC)C(=O)NC[C@@H]1C=C(C)[C@H](Cc2nc3ccc(F)cc3[nH]2)C[C@H]1C(C)C	i
Cc1c(C(=O)Nc2cccc(C(F)(F)F)c2)sc2nc3n(c(=O)c12)CCCC3	10µM*
O=C(c1ccccn1)N1CCC(N2Cc3ccccc3C2=O)CC1	23%
Cc1ccc(O)c(NC(=O)COCc2cc(-c3ccco3)on2)c1	18%
COc1ccc(NC(=O)c2ccc3c(c2)N(C)C2CCCCCN2C3=O)cc1Cl (stereo not drawn)	-10%
COCCN1C(=O)c2ccccc2C(C(=O)Nc2cc(C)ccn2)C12CCCCC2 (stereo not drawn)	13µM*

Screening data as filed in PubChem.
